Screening results as filed in PubChem.
EBV gp42 block: blocks Epstein-Barr virus glycoprotein 42 binding | Q1HVG2 | Fluorescence polarization binding assay, mP read-out | inhibition, % (tested at 21.74 µM) | hit rate 0.42% among 220,000 | AID 1085; in the data active = inhibition above about 50%
Target sequence (Q1HVG2 whole entry, looked up): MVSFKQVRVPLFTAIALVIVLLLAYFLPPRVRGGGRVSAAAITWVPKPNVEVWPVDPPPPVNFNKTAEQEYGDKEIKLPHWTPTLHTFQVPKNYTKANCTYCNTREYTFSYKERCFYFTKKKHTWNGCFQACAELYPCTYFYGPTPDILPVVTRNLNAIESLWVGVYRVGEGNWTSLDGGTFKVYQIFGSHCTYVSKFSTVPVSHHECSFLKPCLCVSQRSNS
BCLXL inh: inhibitors of human Bcl-xL | inhibition, % at 10.9 µM | GST-Bcl-xL / FITC-Bim BH3 peptide fluorescence polarization | hit rate 0.7% among 320,000;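 active = inhibition above the mean of all tested compounds plus 3 SD, cutoff set per campaign, cut at about 30% in these data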;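 also: 0% = DMSO wells and 100% = unlabeled Bim-BH3 peptide competitor; inhibitors lower millipolarization by displacing the labeled peptide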
MEX-5 binding: C. elegans MEX-5 TCR-2 RNA binding activity; hit rate 0.38% among 300,000; AID 1832; Q9XUB2; MEX-5/FITC-TCR2 RNA binding, fluorescence polarization; active compounds read low; activity score (negative = inhibition of binding), % at 10 µM;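 active = inhibition past about -25% in most replicates, and total fluorescence under double the plate's negative control median, limit read from the data; inconclusive = replicates evenly split on the limit, or fluorescence at least double controls; inactive = too little inhibition in most replicates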;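 also: 0% = DMSO and -100% = 5 µM competing unlabeled TCR2 RNA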
Target sequence (Q9XUB2 whole entry, looked up): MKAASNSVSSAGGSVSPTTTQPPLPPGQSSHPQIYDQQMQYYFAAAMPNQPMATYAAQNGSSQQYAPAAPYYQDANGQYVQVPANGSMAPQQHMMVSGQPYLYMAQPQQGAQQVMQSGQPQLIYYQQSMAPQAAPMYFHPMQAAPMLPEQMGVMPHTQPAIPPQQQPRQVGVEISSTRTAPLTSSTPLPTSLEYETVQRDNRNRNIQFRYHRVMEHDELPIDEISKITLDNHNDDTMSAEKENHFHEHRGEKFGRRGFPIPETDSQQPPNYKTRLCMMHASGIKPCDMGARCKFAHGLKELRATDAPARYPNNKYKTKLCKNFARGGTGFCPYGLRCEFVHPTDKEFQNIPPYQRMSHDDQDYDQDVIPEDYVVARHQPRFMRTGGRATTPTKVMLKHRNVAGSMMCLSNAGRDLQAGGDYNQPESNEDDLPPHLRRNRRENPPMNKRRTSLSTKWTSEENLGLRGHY
eLon inh: inhibitors of E. coli Lon protease; hit rate 0.42% among 360,000; inhibition, % at 7.94 µM; P0A9M0; purified E. coli Lon protease, fluorescence polarization; in the data active = inhibition above about 13%, passing the limit was not always enough;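 also: 0% = enzyme with probe and DMSO and 100% = no enzyme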
GLD-1 RNA inh: GLD-1-TGE RNA interaction inhibition (C. elegans); inhibition, % at 5.96 µM; Q17339; purified GLD-1 + fluorescein TGE RNA, fluorescence polarization; hit rate 0.44% among 320,000; AID 2280;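 active = percent inhibition above a per-plate cutoff, the plate mean of test compounds plus 3 SD, cut at about 30% in these data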;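 also: 0% = DMSO wells with GLD-1 and probe and 100% = wells lacking GLD-1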
MCL1 BIM primary: disrupts human MCL1 binding to BIM-BH3 peptide; Q07820; GST-MCL1 / FITC-Bim-BH3 fluorescence polarization; inhibition, % at 10.9 µM; hit rate 0.68% among 320,000;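 active = inhibition above the mean inhibition of all tested compounds plus 3 SD, set per campaign, cut at about 40% in these data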;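 also: 0% = DMSO wells and 100% = unlabeled Bim-BH3 peptide control; higher means more loss of mP so more displacement of Bim peptide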
eLon confirm: confirmation of E. coli Lon protease inhibitors. shares compounds with eLon inh. purified E. coli Lon, fluorescence polarization. inhibition, % at 7.94 µM. hit rate 31% among 1,400. AID 602230; in the data active = inhibition above about 16%;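 also: 0% = enzyme with probe and DMSO and 100% = no enzyme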
Starred values were filed as active, the others as inactive; ? = inconclusive; . = no result shown; + = active, no number. A selection: hits, their analogues and other compounds. The true share with any hit is near 1.4%.

SMILES | EBV gp42 block | BCLXL inh | MEX-5 binding | eLon inh | GLD-1 RNA inh | MCL1 BIM primary | eLon confirm
O=C(O)CN1C(=O)c2ccc(C(=O)c3ccccc3)cc2C1=O | . | 6 | 4 | 27* | 7 | 1 | -3
CC(C)NC1(C(N)=O)CCNCC1 | . | . | . | 7 | . | . | .
COc1ccc(-c2c(=O)n(OC)c3ccccc3[n+]2[O-])cc1OC | . | 20 | -1 | 7 | 22 | 17 | .
COc1ccc(Cl)cc1C(=O)Nc1cccnc1Cl | . | 9 | 1 | -8 | 3 | 8 | .
COc1ccc(-n2nc3c(c2NC(=O)C(C)Oc2ccccc2)CS(=O)C3)cc1 (centres undefined) | . | -1 | 1 | -4 | 3 | -3 | .
O=C1CN(C(=O)c2ccccc2F)C(c2ccccc2)c2cc(F)ccc2N1 (centres undefined) | . | 0 | 2 | 18* | 2 | -7 | -10
CCCNC(=O)c1ccc2c(=O)c(O)c(-c3ccc(C)cc3)[nH]c2c1 | -17 | 2 | -3 | 160* | 9 | 7 | 141*
CCC(CC)C(=O)NCc1ccc2c(c1)cc(C)n2C | -19 | 1 | 0 | 10 | 11 | 3 | .
CCCCn1c(=NC(=O)c2cccnc2)c(C#N)cc2c(=O)n3cccc(C)c3nc21 | 35 | 46* | -9 | 24* | 12 | 48* | 2
COc1ccc(NC(=O)C2(C)CCN2Cc2ccc(C(C)C)cc2)cc1OC (centres undefined) | . | . | . | 2 | . | . | .
O=S(=O)(c1ccc(Br)cc1Cl)N1CCN(CCO)CC1 | 0 | 6 | -1 | 3 | -4 | -5 | .
O=C(O)/C=C\c1cc2c(cc1[N+](=O)[O-])OCO2 | -10 | 10 | -8 | 10 | 10 | 12 | .
Cc1n[nH]c(=O)c2c(NC(=O)CSc3nncs3)oc(C)c12 | . | -1 | -1 | -5 | 3 | 0 | .
CCn1c(SCC(=O)Nc2ccc(N3CCOCC3)cc2)nnc1-c1ccco1 | . | 3 | 1 | 27* | -3 | 3 | 2
Cc1c(C(=O)N2CCN(S(=O)(=O)c3ccccc3)CC2)oc2ccc(Br)cc12 | . | . | . | 35* | 2 | . | -31
COc1cccc(CC(=O)NNC(=O)CN(C)S(=O)(=O)c2ccc(C)cc2)c1 | . | . | . | -1 | 1 | . | .
COc1ccc(C(=O)NC(=S)NNC(=O)c2cnccn2)cc1 | -6 | -2 | -3 | 2 | -4 | 2 | .
Cn1c(N2CCN(C(c3ccccc3)c3ccccc3)CC2)nc2c1c(=O)[nH]c(=O)n2C | . | 4 | 0 | 24* | -5 | -2 | 16*
COc1ccc(Nc2cccc3ccccc23)cc1 | . | 17 | 0 | 84* | 17 | 17 | 2
COc1ccc(N=NC2=C(O)CC(C)(C)CC2=O)c(OC)c1 | -102 | -21 | 14 | 22* | -42 | -31 | -90
Cc1ccc(NC(=S)N=Nc2c(O)[nH]c3ccccc23)cc1 | -3 | 2 | 1 | 14* | 0 | 2 | -13
CCN(CC(=O)NCc1ccc(F)cc1)CC(=O)Nc1ccc(Br)cc1F | . | . | . | 22* | -2 | . | -2
CCOc1ccc(CN2CCNC(=O)C2CC(=O)NCCc2ccccn2)cc1 (centres undefined) | 7 | 14 | -4 | -4 | 12 | 8 | .
CCOC(=O)c1ccc(CNC(=O)CSc2nc(NC(=O)c3ccccc3)c3c(C)c(C)oc3n2)cc1 | -6 | -3 | 0 | 17* | 7 | 1 | -4
Cc1cc(C(=O)N2CCC(C)(C(=O)NS(=O)(=O)C3CC3)C2)n(C(C)(C)C)n1 (centres undefined) | . | . | . | 6 | . | . | .
SMILES | EBV gp42 block | BCLXL inh | MEX-5 binding | eLon inh | GLD-1 RNA inh | MCL1 BIM primary | eLon confirm
CCN1CCN(C(=O)CSCc2nc(-c3ccc(OC)c(OC)c3)oc2C)CC1 | -29 | 4 | -2 | 15* | 0 | 4 | 7
Cc1cc2oc(=O)cc(CN3CCN(C/C=C/c4ccccc4)CC3)c2cc1O | -18 | 4 | -1 | 22* | 3 | 4 | -37
Cc1ccccc1NC(=O)C1CCCN(c2ncnc3onc(-c4ccc(F)cc4)c23)C1 (centres undefined) | . | 4 | 1 | 16* | 0 | -9 | -15
COc1ccc(N2C3=C(CC4=C2CC(C)(C)CC4=O)C(=O)CC(C)(C)C3)cc1 | 9 | 11 | 0 | 8 | 13 | 8 | .
CC(C)Oc1ccc(S(=O)(=O)N2CCOCC2)cc1NC(=O)c1ccc(Cl)c(S(=O)(=O)N2CCOCC2)c1 | . | . | . | 0 | . | . | .
CCc1ccc(OCC(=O)NC2CCCCC2)c(Br)c1 | . | 0 | 0 | 36* | -3 | -9 | 16*
Nc1ccc2cc3[nH]c4cc(N)ccc4c3nc2c1 | . | . | . | + | . | . | 146*
NC(=O)c1ncn([C@@H]2O[C@H](CNC(=O)[C@H](N)CSCc3ccccc3)[C@@H](O)[C@H]2O)n1 | . | . | . | 24* | . | . | 0
COCCn1c(=O)[nH]c2cc(C(=O)NCCc3ccc(S(N)(=O)=O)cc3)ccc2c1=O | -4 | 1 | 2 | -9 | 0 | 1 | .
Cc1cc(C)n(CCC(=O)Nc2ccc3c(c2)OCCO3)n1 | . | 0 | -3 | -1 | -8 | -3 | .
CCc1ccccc1Nc1nc(N)nc(CSc2nnc3ccccn23)n1 | -10 | 3 | 0 | 62* | 6 | 3 | -3
N#CCOC(=O)C1CCN(S(=O)(=O)c2ccc3c(c2)OCCO3)CC1 | . | -4 | -2 | -1 | 1 | -9 | .
CCCCC1=CC2=C(c3ccco3)C(=O)C(C)(OC(=O)c3ccc(OC)cc3)C(=O)C2=CN1CCc1ccccn1 (centres undefined) | 46 | 13 | -11 | 37* | 16 | 23 | -18
Cc1ccc(C(=O)O)cc1-c1ccc(/C=C2\SC(=O)N(CC(=O)Nc3ccccc3)C2=O)o1 | 0 | 11 | -19 | -3 | -4 | 18 | .
COc1ccc2c(c1)O/C(=C\c1ccco1)C2=O | -21 | 7 | -5 | -13 | 0 | 10 | .
CC(C)c1cc(C(=O)N/N=C/c2c[nH]c3ccccc23)n[nH]1 | -3 | 6 | -1 | 25* | -1 | 6 | -8
O=C(O)CSc1cc(NS(=O)(=O)c2ccc(Cl)cc2)c2ccccc2c1O | . | 22 | 0 | 7 | -3 | 38 | .
O=C(CCN1C(=O)C2CC=C(Cl)CC2C1=O)NCc1ccco1 (centres undefined) | 4 | 10 | -8 | 6 | 9 | 12 | .
O=C(Cc1ccc2cccnc2c1)c1ccc(O)cc1O | -14 | 6 | -1 | -3 | -2 | 7 | .
CCOc1ccccc1NC(=O)Nc1ccc(OC)nc1 | . | . | ? | 22* | . | . | 16*
CCOC(=O)c1[nH]c(C)c(C)c1C | -10 | 4 | -1 | 51* | -3 | -6 | 1
COc1ccc(CCNC(=O)c2ccc(S(=O)(=O)N3CCCCC3)cc2)cc1 | . | 4 | . | -4 | 4 | 2 | .
NNC(=O)CNC(=O)C12CC3CC(CC(C3)C1)C2 | -6 | -2 | 0 | 17* | 3 | 0 | -7
COc1ccc(C2Nc3ccccc3NC3=C2C(=O)CC(C)(C)C3)cc1O (centres undefined) | . | 7 | 1 | 19* | 2 | 11 | 9
Fc1ccccc1C(c1nnnn1Cc1ccc2c(c1)OCO2)N1CCN(Cc2ccco2)CC1 (centres undefined) | -13 | 3 | -2 | 16* | 1 | -3 | -3
NC(=O)c1ccc2c(=O)c(O)c(-c3cc(Cl)c(N)c(Cl)c3)[nH]c2c1 | . | 3 | ? | 52* | 0 | 28 | 19*
